Only some compounds are listed: those with a hit (about 3.5% of all), similar ones and a draw of the others.
TEAD-YAP inh = TEAD-YAP interaction inhibition. inhibition, % at 9.12 µM. AID 1259422. HEK-TIYL cells, TEAD-Gal4/YAP UAS-luciferase luminescence. 640,000 tested, 1.4% active; in the data active = inhibition above about 32%;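 note: 0% = median of test compound wells and 100% = reference inhibitor wells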
MITF primary = blocks human microphthalmia-associated transcription factor. AID 1259374. 650,000 tested, 0.91% active. inhibition, % at 2.6 µM. AlphaScreen MITF homodimerization, bead proximity signal; in the data active = inhibition above about 50%;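 note: 0% = vehicle wells with protein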
GPR151 ag = human GPR151 activation | PathHunter beta-arrestin GPR151 cells, luminescence | activation, % at 11.2 µM | 650,000 tested, 1% active | AID 1508602; in the data active = activation above about 4.9%;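 note: 0% = median of compound wells and 100% = cells with positive control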
FBW7 activator = human FBW7 E3 ligase activation, primary screen; AlphaScreen FBW7–phospho-cyclin E peptide binding, activator screen; Q969H0; normalized activity (activation), % at 26.1 µM; 650,000 tested, 0.13% active; AID 1259310; in the data active = normalized activity above about 1.9%;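 note: purified mutant Fbw7 with reduced substrate affinity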
Target sequence (Q969H0 whole entry, looked up): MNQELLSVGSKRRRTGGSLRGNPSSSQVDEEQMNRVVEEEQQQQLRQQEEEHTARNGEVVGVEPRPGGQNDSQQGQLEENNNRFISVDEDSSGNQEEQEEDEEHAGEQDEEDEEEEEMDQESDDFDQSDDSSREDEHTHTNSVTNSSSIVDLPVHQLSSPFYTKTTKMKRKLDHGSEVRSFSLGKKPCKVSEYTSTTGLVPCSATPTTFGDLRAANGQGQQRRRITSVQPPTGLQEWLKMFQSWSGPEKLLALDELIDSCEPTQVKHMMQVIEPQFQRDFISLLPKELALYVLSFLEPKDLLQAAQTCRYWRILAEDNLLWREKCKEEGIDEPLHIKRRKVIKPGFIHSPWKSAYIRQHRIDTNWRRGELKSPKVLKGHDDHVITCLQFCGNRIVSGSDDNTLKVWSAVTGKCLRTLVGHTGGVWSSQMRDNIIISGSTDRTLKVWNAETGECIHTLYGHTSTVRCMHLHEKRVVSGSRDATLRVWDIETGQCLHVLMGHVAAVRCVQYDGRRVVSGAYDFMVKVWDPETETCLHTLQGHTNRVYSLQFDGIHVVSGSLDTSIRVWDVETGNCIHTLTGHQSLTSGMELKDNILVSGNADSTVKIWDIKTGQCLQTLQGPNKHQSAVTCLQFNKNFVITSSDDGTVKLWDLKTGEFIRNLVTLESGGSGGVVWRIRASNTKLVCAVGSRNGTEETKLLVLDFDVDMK
MITF confirm = confirmation of human MITF inhibitors; shares compounds with MITF primary; AlphaScreen MITF homodimerization, biotin/His-MITF beads; inhibition, % at 2.6 µM; 4,700 tested, 16% active; AID 1259372;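 active = inhibition above a cutoff derived from the DMSO control wells, cut at about 28% in these data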;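 note: 0% = MITF dimer wells with DMSO only; inhibitors lower the bead chemiluminescence by keeping MITF from dimerizing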
AlphaScreen DR = AlphaScreen optical interference, dose response counter-screen; IC50, µM; shares compounds with MITF primary; AlphaScreen optical interference counterscreen, cell-free; AID 1259373; 480 tested, 6% active; call rule not given here
AlphaScreen intf2 = optically interferes with AlphaScreen signal; inhibition, % at 2.6 µM; LysRS AlphaScreen counterscreen, signal interference, triplicate; 4,700 tested, 7.6% active; shares compounds with MITF primary;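 active = inhibition above a cutoff derived from the DMSO control wells, cut at about 30% in these data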
The depositor's hits bear a star.

SMILES	TEAD-YAP inh	MITF primary	GPR151 ag	FBW7 activator	others
O=C(Cn1cccc1C1=NC(c2ccccc2)CO1)N1CCCCCC1 (stereo not given)	6	2	0	0
Clc1ccc(N2CCN(Cc3ccc(Br)o3)CC2)cc1	2	58*	1	0	MITF confirm=4;AlphaScreen intf2=-1
O=C(Nc1cc(C(F)(F)F)ccc1Cl)c1cc(S(=O)(=O)NCc2ccc(F)cc2)ccc1F	-3	9	-1	0
COCCn1nnnc1C(c1cc2cc3c(cc2[nH]c1=O)OCO3)N1CCN(C)CC1 (stereo not given)	-2	-1	-1	0
CC(=O)Nc1ccc(Nc2nc(NCCCN3CCCC3=O)nc3nc[nH]c23)cc1	1	9	-1	0
Cc1ccc(Oc2ccc(Oc3ccc(Oc4ccc(C)c(C)c4)cc3)cc2)cc1C	2	11	0	0
Cn1c(-c2ccc(F)cc2)cnc1NCc1cccc([N+](=O)[O-])c1	-2	59*	0	0	MITF confirm=-4;AlphaScreen intf2=-5
Cc1ccc(CNC(=O)CN2CCC(c3nc4ccccc4[nH]3)CC2)cc1	14	8	-2	0
Cc1ccccc1NC(=O)CN1CCN(Cc2ccccc2)CC1	-2	12	0	0
CN(C)CCOCCOc1ccccc1-c1ccccc1	1	87*	1	0	MITF confirm=41*;AlphaScreen DR=>6.5;AlphaScreen intf2=22
O=C(O)c1ccc(NC2OC(CO)C(O)C2O)cc1 (stereo not given)	3	66*	-2	0	MITF confirm=57*;AlphaScreen DR=>5.6;AlphaScreen intf2=7
Cc1cc(C)nc(NS(=O)(=O)c2ccc(N3C(=O)C=CC3=O)cc2)n1	-4	61*	1	-1	MITF confirm=37*;AlphaScreen DR=>6.5;AlphaScreen intf2=5
CCNc1cc(C)nc(N2CCN(C(=O)c3c(F)cccc3Cl)CC2)n1	2	13	-1	0
CCN1CCN(CCCCOc2ccc(C)cc2C)CC1	-5	59*	0	0	MITF confirm=3;AlphaScreen intf2=8
CC(=O)c1ccc(OCC(=O)NC(c2ccccc2)c2ccccc2)cc1	2	9	-1	0
O=[N+]([O-])c1cc(CN2CCCC2)c2cccnc2c1O	-2	99*	0	-1	MITF confirm=106*;AlphaScreen intf2=101*
O=C(NCCCCNC(=O)c1ccc(Br)o1)c1ccc(Br)o1	4	-10	-1	0
CN(C)CCCN(CCCN(C)C)Cc1cccc(C(F)(F)F)c1	6	57*	2	0	MITF confirm=-6;AlphaScreen intf2=-4
Fc1ccccc1-c1cnc2ccc(NCc3cccs3)nn12	8	53*	0	0	MITF confirm=19;AlphaScreen intf2=11
Nc1nc(SCC(=O)Nc2ccc(F)cc2)n[nH]1	12	-1	1	0
Cc1cc(C(=O)CSc2nnc(-c3cccnc3)o2)c(C)n1-c1ccccc1	-8	16	2	0
C=CCOc1ccccc1CN(C)CCc1ccccn1	9	65*	0	0	MITF confirm=-12;AlphaScreen intf2=-7
CS(=O)(=O)Nc1ccc(-c2cnc3cccc(-c4cccnc4)c3c2)cc1	-20	32	-1	0
COc1cccc(/C=C2\Oc3ccc(O)cc3C2=O)c1O	97*	3	-8	0
CCOC(=O)c1ccc(NC(=S)NNC(=O)c2ccccn2)cc1	6	116*	0	-1	MITF confirm=114*;AlphaScreen intf2=100*
SMILES	TEAD-YAP inh	MITF primary	GPR151 ag	FBW7 activator	others
C/C(=N\Nc1ccc(C(F)(F)F)cn1)c1ccccn1	87*	58*	3	-1	MITF confirm=11;AlphaScreen intf2=35*
CCOc1ccccc1CN1CCN(Cc2ccc3c(c2)OCO3)CC1	2	52*	1	0	MITF confirm=4;AlphaScreen intf2=0
COc1ccccc1-n1c(=S)sc2c(=O)n(-c3ccccc3)c(SCC(=O)c3ccc(Cl)cc3)nc21	-9	68*	0	0	MITF confirm=0;AlphaScreen intf2=0
Cc1cc(NC(=O)C(C)NC2CCCC2)no1 (stereo not given)	-3	52*	0	0	MITF confirm=-2;AlphaScreen intf2=7
CCC(C)NC(=O)CN(c1cccc(C(F)(F)F)c1)S(C)(=O)=O (stereo not given)	3	-3	0	0
COC(=O)CCS(=O)(=O)c1ccc(Cl)cc1	1	-6	0	0
Cc1cccc(NC(=O)c2ccc(F)c(S(=O)(=O)N3CCCc4ccccc43)c2)c1	10	-2	2	0
Nc1ncnc(N2CCN(c3ccc(F)cc3)CC2)c1[N+](=O)[O-]	19	12	1	0
Clc1ccccc1OCc1nc(-c2ccccn2)no1	-27	13	-7	0
COc1cccc2cc(-c3nnc(Nc4ccc(F)cc4)s3)c(=O)oc12	-10	-13	0	0
O=C(Nc1ccc(F)cc1F)c1ccc(Br)cc1F	-46	3	-5	1
CC(=O)N1CN(Cc2ccncc2)Cc2c1sc1c2CCCC1	-6	-11	1	0
COc1ccc2nc(NC(=O)CSc3nc4ccc(C)cc4[nH]3)sc2c1	-23	11	-1	0
CC1CCc2c(oc3ccc(NS(=O)(=O)c4ccccc4)cc23)C1 (stereo not given)	-30	2	0	0
Clc1ccc(OCCCn2cncn2)cc1Cl	6	63*	2	0	MITF confirm=14;AlphaScreen intf2=7
CN(C)CCN(C)Cc1ccccc1F	-2	53*	1	0	MITF confirm=-2;AlphaScreen intf2=-2
COc1ccc(S(=O)(=O)N2CCN(Cc3cccc(Br)c3)CC2)cc1	-21	52*	0	0	MITF confirm=7;AlphaScreen intf2=14
Cc1ccc(Cn2nnc3c(=O)[nH]c(C4CCCN(C(=O)C(C)(C)C)C4)nc32)cc1 (stereo not given)	3	67*	-1	0	MITF confirm=1;AlphaScreen intf2=9
O=C(c1ccco1)N1CCN(Cc2ccccc2F)CC1	-2	61*	2	0	MITF confirm=10;AlphaScreen intf2=12
CC1CC(C)CN(CC(=O)Nc2c3c(nc4ccccc24)CCC3)C1 (stereo not given)	-11	74*	1	0	MITF confirm=-7;AlphaScreen intf2=-6
Nc1nnnn1/N=C/c1cc([N+](=O)[O-])cc([N+](=O)[O-])c1O	2	6	-1	0
OCCN1CCN(Cc2cccc(Oc3ccc(Cl)cc3)c2)CC1	8	-10	0	0
CC[C@H](C)[C@@H]1NC(=O)[C@H]2CN(C(=O)c3cc(Cl)cc(Cl)c3)CCN2C1=O	5	-19	0	0
CCCS(=O)(=O)N1CCN(Cc2ccncc2)CC1	0	62*	-1	0	MITF confirm=9;AlphaScreen intf2=9
COc1ccccc1NC(=O)CCSCCC(=O)Nc1ccccc1OC	3	-11	-1	0
C[C@@H]1NC(=O)[C@H]2CN(C(=O)NC3CCCCC3)CCN2C1=O	11	77*	-1	0	MITF confirm=74*;AlphaScreen DR=>6.5;AlphaScreen intf2=-10
CC(C)CCNC(=O)CSc1nc(Nc2ccc3c(c2)OCO3)c2ccccc2n1	10	1	0	1
C=CCc1cc(Cl)ccc1OCCNCCN1CCOCC1	5	76*	0	0	MITF confirm=-9;AlphaScreen intf2=0
COC(=O)c1cc(S(=O)(=O)N2CCN(c3ccccc3)CC2)cn1C	5	8	-1	0

High-throughput results (PubChem)
